IC50 data for three compounds are collected here from PubChem BioAssay AID651561 (Sanford-Burnham Center for Chemical Genomics, 2012).

Some of the results follow. Active and inactive are the calls of the source. No stated cut-off is given here; in the data, active means IC50 below about 20 µM; inactive means the rest.

This assay is described as follows: mitochondrial permeability transition pore inhibitors, dose response, biochemical, absorbance, uHTS hits (AID 651561). To be noted: isolated mitochondria swelling.
As for `CC(Cc1ccccc1)NCCC(c1ccccc1)c1ccccc1` (stereo not drawn), the IC50 is 4.21 µM (active). Next, `O=Cc1cn(Cc2ccc(F)cc2Cl)c2ccccc12`: 32.3 µM (inactive). The figure for `COc1ccc(C2NCc3ccc4c(c3-n3cccc32)OCO4)cc1OC` (stereo not drawn) is 26.9 µM (inactive).
